EP2 modulator – modulators of human EP2 prostaglandin E2 receptor; P43116; EP2-expressing cells, cAMP HTRF FRET, PGE2 co-stimulation; induction, % at 25 µM; 0.83% of 260,000 active; AID 940;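 active means compounds whose cAMP rise, as percent of the full-agonist control response, exceeds 60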;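 further: rat C6 glioma line stably carrying human EP2 under a CMV promoter; the protocol text gives 20 µM as final concentration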
CHT allo act – allosterically activates the human high affinity choline transporter. AID 488977. Q9GZV3. CHT-expressing cells, membrane potential dye, choline EC20; stronger effect = higher value; LV-AA mutant CHT in HEK293 cells. B-score at 10 µM. 0.49% of 310,000 active;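 active means initial fluorescence not abnormally high and integrated response B-score, plate-corrected, over 3 SD above library mean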
Target sequence (Q9GZV3 whole entry, looked up): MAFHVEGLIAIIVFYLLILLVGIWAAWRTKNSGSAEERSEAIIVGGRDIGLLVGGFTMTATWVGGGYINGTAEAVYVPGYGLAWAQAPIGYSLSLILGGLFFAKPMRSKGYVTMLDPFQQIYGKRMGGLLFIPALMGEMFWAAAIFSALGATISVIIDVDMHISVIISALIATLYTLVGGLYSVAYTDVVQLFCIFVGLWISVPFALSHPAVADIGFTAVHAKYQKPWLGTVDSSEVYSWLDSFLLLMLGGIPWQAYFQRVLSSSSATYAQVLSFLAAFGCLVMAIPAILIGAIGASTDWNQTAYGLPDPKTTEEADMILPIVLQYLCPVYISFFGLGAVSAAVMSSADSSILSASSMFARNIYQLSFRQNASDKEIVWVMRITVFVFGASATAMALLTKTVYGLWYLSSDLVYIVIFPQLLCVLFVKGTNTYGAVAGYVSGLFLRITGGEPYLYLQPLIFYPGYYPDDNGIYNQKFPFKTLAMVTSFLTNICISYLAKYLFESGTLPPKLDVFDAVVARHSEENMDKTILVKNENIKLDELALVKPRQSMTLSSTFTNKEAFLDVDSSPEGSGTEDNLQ
CHT inh – human CHT choline transport inhibition | Q9GZV3 | CHT-expressing cells, membrane potential dye, choline response; stronger effect = lower value | B-score at 10 µM | 0.86% of 310,000 active;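 active means B-score over 3 SD under the library average, and starting fluorescence ratio not unusually high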;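 further: choline stimulus applied at its EC90 after an EC20 pre-addition; B-score computed on integrated fluorescence ratio after choline addition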
PGE2 EP2 inh – EP2 receptor (human) inhibition | inhibition, % at 25 µM | C6 glioma cells expressing human EP2, cAMP TR-FRET; cells stimulated with saturating PGE2 | P43116 | 0.52% of 260,000 active;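 active means percent inhibition above 40 after rounding to a whole number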;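 further: rat C6 glioma host cells with rolipram phosphodiesterase inhibitor present; the protocol text gives 20 µM as final concentration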
EP2 confirm – EP2 receptor cAMP induction, counter-screens negative; shares compounds with EP2 modulator; C6 glioma EP2 cells, cAMP HTRF induction; plus low (about EC15) PGE2 agonist; calls only at 20 µM (by protocol); 47% of 1,300 active;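 active means cAMP induction above 50% in the main assay while under 30% in all four parallel counter assays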;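 further: rat C6 glioma cells stably expressing human EP2 receptor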
A number is an active result; n = inactive; x = no result shown; + = active, no number. An excerpt weighted towards active compounds, which were near 2% of everything screened.

SMILES	EP2 modulator	CHT allo act	CHT inh	PGE2 EP2 inh	EP2 confirm
CCOC(=O)CSCC(=O)N1N=C(c2cccs2)CC1c1ccc(F)cc1 (stereo unspecified)	n	n	n	n	x
Cn1cccc1/C=C1\CC(C(C)(C)C)C/C(=C\c2cccn2C)C1=O (stereo unspecified)	70.7	n	n	n	+
CN=C1CC(SC)=C1c1ccc(C)cc1	72.5	n	n	56.3	+
O=C(Nc1ccccc1Oc1ccccc1)c1cnccn1	70.8	n	n	n	+
O=C(O)CSc1ncnc2c1oc1ccccc12	n	n	n	n	x
Cc1cc(SCCC(=O)O)nc2ccccc12	x	n	n	n	x
COc1ccc(C(=O)N2CCC(O)(c3cccnc3)CC2)cc1OC	n	x	x	x	x
O=C(Nc1ccccc1Oc1ccccc1)c1ccc(Br)o1	63.8	n	n	n	+
Clc1ccc(Cl)c(Nc2ccnc(SCc3ccccc3)n2)c1	62.2	x	x	n	n
CCCC(=O)Nc1ccc(NC(=O)c2ccccn2)cn1	n	n	n	n	x
CN(C)CCCn1c(=S)[nH]c2ccccc2c1=O	n	n	n	n	x
FC(F)(F)c1nnc(-c2ccccc2)nc1Sc1ccccc1	74.9	n	n	n	n
CCn1c(=S)[nH]c2c(c1=O)C(C)(C)Cc1ccccc1-2	66.4	x	x	n	n
COCCNC(=O)Cn1ncc2c3oc(C)cc3n(C)c2c1=O	n	x	x	x	x
O=C(NCc1ccc(Cl)cc1)c1ncn[nH]1	n	n	n	n	x
CC(C)(C)OC(=O)NCCCCCc1nnc(SCc2ccccc2F)o1	n	n	n	n	x
Cc1cc(NS(=O)(=O)c2ccc(NC(=O)COc3ccc(C(C)C)cc3)cc2)no1	n	x	x	n	x
COc1ccc(OC)c(CN(Cc2ccc(N3CCCC3=O)cc2)CC2CCCO2)c1 (stereo unspecified)	n	x	x	n	x
Cc1ccc2[nH]c(=O)c(CN(CCN(C)C)C(=S)Nc3ccc(F)cc3)cc2c1	n	x	x	n	x
CCc1cc2ccccc2nc1SCC(=O)Nc1ccccc1F	n	x	x	n	x
COc1ccc(C(=O)NNC(=S)NC(=O)c2ccco2)cc1	n	n	n	n	x
CCOC(=O)CC(=O)CSc1ncnc2c1oc1ccccc12	66.6	n	n	x	n
Clc1ccc(Cl)c(-c2ccc(/C=N/c3ncn[nH]3)o2)c1	70.9	n	n	n	n
Cc1cc(C(=O)CSc2nnnn2-c2ccccc2)c(C)n1-c1ccc2c(c1)OCO2	n	n	n	n	x
CCc1cc2c(C)cc(C)cc2nc1SCC(=O)NNC(C)=O	n	x	x	n	x
SMILES	EP2 modulator	CHT allo act	CHT inh	PGE2 EP2 inh	EP2 confirm
Cc1cc(NS(=O)(=O)c2ccc(NC(=S)NC(=O)c3ccc(Cl)cc3Cl)cc2)no1	n	n	n	n	x
Cc1ccc(CSc2ncnc3c2cnn3Cc2ccccc2)cc1C	66.5	n	n	n	n
CCC1CN(C)C2Cc3c([nH]c4ccccc34)C(=O)CC1C2C(=O)OC (stereo unspecified)	n	n	n	n	x
CCN(CC)C(=O)CN1CCC(c2ccc(OC)cc2)CC1	n	x	x	n	x
c1ccc(CCc2cccnc2)nc1	74	x	x	n	n
O=C(Nc1ccccc1N1CCOCC1)c1ccc2ccccc2n1	69.6	n	n	n	+
O=C(O)C1Nc2c(Cl)cc(Cl)cc2C2C=CCC12 (stereo unspecified)	x	n	n	x	x
CCN1CCN(C(=O)C2CCN(S(=O)(=O)c3ccc(OC)cc3)CC2)CC1	n	x	x	n	x
Cc1nn(Cc2ccccc2)c(Cl)c1C(=O)NCc1ccc(C)n1C	n	n	n	n	x
Cc1cccc2cc(C(c3nnnn3CC3CCCO3)N3CCc4ccccc43)c(=O)[nH]c12 (stereo unspecified)	n	x	x	n	x
CCn1c(SCC(=O)NCCc2ccccc2)nnc1-c1ccco1	n	n	n	n	x
C=C1CCC2C(CC2(C)C)C(=C)CC/C1=N/O (stereo unspecified)	n	x	x	n	n
CCn1nnnc1SCC(=O)Nc1cccc(C)n1	70.0	n	n	n	n
Cc1cccnc1-n1cccc1CN(CCCn1ccnc1)Cc1cccc(F)c1	n	x	x	n	x
CC1=NOC(=O)/C1=C\c1ccc2c(c1)OCO2	n	n	n	n	x
CCCCOc1c(Br)cc(/C=N/O)cc1OCC	66.2	n	n	x	n

Assay outcomes as filed in PubChem.
